PubChem BioAssay (EPA / NIEHS)
“And” between values parts separate entries of the source, which are not always exact repeats. Equal values may be shown once. Where a structure was tested more than once in an assay, its records may differ in their call. The source made the active and inactive calls. Rule for the calls: active = hit-call score of the fitted dose curve at least 0.9, where 1 is the maximum; inactive = score below 0.9.

Key:
[1] = APR_HepG2_MitoMembPot_72hr: Apredica 72-hour HepG2 Assay for Mitochondrial Membrane Potential (AID 2282917); conditions: imaging, actives raise or lower the signal
Summary of the method: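 HepG2 cells dosed 72 hr with compound at 0.39–200 uM in duplicate, 0.5% v/v DMSO final. Mitochondria stained with 250 nM MitoTracker Red CMXRos for 30 min before formaldehyde fixation, imaged by high-content fluorescence; bidirectional fit versus DMSO.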

[2] = APR_HepG2_MitoticArrest_72hr: Apredica 72-hour HepG2 Assay for Mitotic Arrest (AID 2282918); conditions: high-content imaging, actives raise or lower the signal
Summary of the method: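 Read-out is phospho-histone H3 immunofluorescence with Hoechst nuclear segmentation, imaged at 20x. Human HepG2 liver cells received ten concentrations (0.39–200 uM, final DMSO 0.5% v/v) for 72 hr before fixation. Gain or loss of signal was fitted relative to DMSO.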

[3] = APR_HepG2_MicrotubuleCSK_72hr: Apredica 72-hour HepG2 Assay for Microtubule CSK Stabilty (AID 2282919); conditions: HepG2 microtubule cytoskeleton, high-content imaging, actives raise or lower the signal
Summary of the method: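 HepG2 cells were exposed 72 hr to compound at 0.39–200 uM in duplicate (0.5% DMSO final), then fixed and permeabilized. Alpha-tubulin immunofluorescence was imaged by high-content microscopy, with bidirectional fitting against DMSO and taxol as positive control.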

[4] = APR_HepG2_P-H2AX_24hr: Apredica 24-hour HepG2 Assay for H2AX Phosphorylation (AID 2282920); conditions: high-content imaging, actives raise or lower the signal
Summary of the method: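 HepG2, 24 hr, cpd 0.39–200 uM (10 conc, duplicate), DMSO 0.5% v/v final. Fix 3.7% formaldehyde, Triton X-100 permeabilize, anti-phospho-H2A.x 1:200 + Hoechst 2 ug/mL. Imaged, bidirectional fit vs DMSO.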

[5] = APR_HepG2_StressKinase_72hr: Apredica 72-hour HepG2 Assay for Stress Kinase (AID 2282921); conditions: HepG2 stress kinase (phospho-c-Jun) imaging, actives raise or lower the signal
Summary of the method: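 Dose 0.39–200 uM (10 pts, duplicate), 0.5% DMSO; 72 h; fix 3.7% formaldehyde 30 min RT; Triton permeabilize; anti-phospho-c-Jun/Cy3 + Hoechst 60 min RT; image 20x; fit gain/loss vs DMSO.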

[6] = APR_HepG2_StressKinase_24hr: Apredica 24-hour HepG2 Assay for Stress Kinase (AID 2282922); conditions: HepG2 stress kinase (phospho-c-Jun) imaging, actives raise or lower the signal
Summary of the method: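 HepG2 cells exposed 24 h to 0.39–200 uM compound in duplicate (0.5% v/v DMSO final). Cells fixed in 3.7% formaldehyde, permeabilized and immunostained for phospho-c-Jun; read by high-content fluorescence imaging, fitted bidirectionally against DMSO.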

[7] = APR_HepG2_MitoMass_72hr: Apredica 72-hour HepG2 Assay for Mitochondrial Mass (AID 2282924); conditions: high-content imaging, actives raise or lower the signal;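 note: MitoTracker Red CMXRos stain intensity per cell imaged as mitochondrial mass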
Summary of the method: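 HepG2 cells dosed 72 hr at 0.39–200 uM (0.5% DMSO), in duplicate. MitoTracker Red CMXRos 250 nM loaded 30 min before formaldehyde fixation; high-content fluorescence imaging, bidirectional fit versus DMSO.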

[8] = APR_HepG2_NuclearSize_72hr: Apredica 72-hour HepG2 Assay for Nuclear Size (AID 2282925); conditions: high-content imaging, actives raise or lower the signal
Summary of the method: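 HepG2 cells dosed 72 h at 0.39–200 uM (10 concentrations, duplicate) in 0.5% v/v DMSO final. Fixed, Hoechst 33342-stained nuclei imaged; nuclear diameter measured by automated image analysis. Bidirectional fit versus DMSO.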

[9] = ATG_CRE_CIS: Attagene CIS-FACTORIAL HepG2 Assay for human cAMP Responsive Element (CRE) binding protein 3 (AID 2282926); conditions: HepG2 CRE cis-reporter, Attagene multiplexed mRNA; actives raise or lower the signal
Summary of the method: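 Human liver HepG2, transient MRTU transfection, 24 h compound exposure. Total RNA → oligo(dT) RT → PCR → 6-FAM primer extension → HpaI cut → CE. Activity called both directions vs DMSO.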

[10] = target: CCAAT/enhancer-binding protein beta (Homo sapiens) (UniProt P17676); assay: ATG_C_EBP_CIS: Attagene CIS-FACTORIAL HepG2 Assay for human CCAAT/Enhancer Binding Protein (C/EBP) beta (AID 2282927); conditions: HepG2 Attagene cis-factorial transcription factor reporter; actives raise or lower the signal
Summary of the method: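 HepG2 transiently transfected with multiplexed reporter units under cis-regulatory promoters reporting endogenous C/EBPb activity. After 24 h exposure, reporter mRNA assayed by RT-PCR, fluorescent labelling, HpaI digestion and capillary electrophoresis; bidirectional fitting versus DMSO.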

[11] = ATG_CMV_CIS: Attagene CIS-FACTORIAL HepG2 Assay for human CMV (Internal Marker) (AID 2282928); conditions: HepG2 CMV promoter reporter, transcription factor profiling; actives raise or lower the signal;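 note: endpoint acts as a background internal control marker rather than a target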
Summary of the method: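 HepG2 cells transiently transfected with multiple cis-regulated reporter units; 24 h compound exposure. Reporter mRNA quantified by RT-PCR, 6-FAM primer-extension labeling, HpaI digestion and capillary electrophoresis; bidirectional fitting against DMSO baseline.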

[12] = ATG_DR4_LXR_CIS: Attagene CIS-FACTORIAL HepG2 Assay for human Liver X Receptor (LXR), DR4 submotif (AID 2282929); conditions: HepG2 Attagene DR4 cis-reporter, mRNA transcription; actives raise or lower the signal
Summary of the method: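 HepG2 cells transiently transfected with cis-promoter-driven multiplexed reporter units (DR4 element) were dosed for 24 h. Reporter mRNA was quantified by RT-PCR, fluorescent primer extension, HpaI digestion and capillary electrophoresis; bidirectional fitting versus DMSO baseline.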

[13] = target: Aryl hydrocarbon receptor (Homo sapiens) (UniProt P35869); assay: ATG_Ahr_CIS: Attagene CIS-FACTORIAL HepG2 Assay for human Aryl Hydrocarbon Receptor (Ahr) (AID 2282930); conditions: HepG2 AhR cis-factorial reporter transcription; actives raise or lower the signal
Summary of the method: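 HepG2 cells transiently transfected with cis-element-driven multiplexed reporter units; endogenous AhR activity read as reporter mRNA 24 h after dosing, via RT-PCR, 6-FAM labelling, HpaI digestion and capillary electrophoresis. Bidirectional fit relative to DMSO.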

[14] = ATG_AP_1_CIS: Attagene CIS-FACTORIAL HepG2 Assay for human Activator Protein 1 (AP-1) (AID 2282931); conditions: HepG2 Attagene cis-factorial AP-1 reporter mRNA; actives raise or lower the signal
Summary of the method: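 HepG2 cells transiently transfected with cis-element-driven multiplex reporter units; 24 h compound exposure. Reporter mRNA quantified by RT-PCR, FAM-labelled fragments resolved by capillary electrophoresis; bidirectional fit versus DMSO baseline.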

[15] = ATG_AP_2_CIS: Attagene CIS-FACTORIAL HepG2 Assay for human Activator Protein 2 (AP-2) (AID 2282932); conditions: HepG2 AP-2 cis-reporter, Attagene transcription factor profiling; actives raise or lower the signal
Summary of the method: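 HepG2 cells transiently transfected with cis-element reporter units and exposed for 24 h. Reporter mRNA measured by RT-PCR, FAM labelling, HpaI digestion and capillary electrophoresis. Changes in either direction fitted relative to DMSO.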

[16] = ATG_BRE_CIS: Attagene CIS-FACTORIAL HepG2 Assay for human Bone Morphogenetic Protein (BMP) Response Element (BRE) (AID 2282933); conditions: HepG2 BMP response element reporter, Attagene transcription factor profiling; actives raise or lower the signal
Summary of the method: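 Read-out: reporter mRNA induction quantified by RT-PCR and capillary electrophoresis after 24 h chemical exposure of transfected HepG2 cells. Endogenous factor activity on the BMP response element; gain or loss fitted against DMSO baseline.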

[17] = target: Retinoic acid receptor alpha (Homo sapiens) (UniProt P10276); assay: ATG_DR5_RAR_CIS: Attagene CIS-FACTORIAL HepG2 Assay for human Retinoic Acid Receptor Alpha (RARE), DR5 submotif (AID 2282934); conditions: HepG2 Attagene cis-factorial RARE DR5 reporter, mRNA; actives raise or lower the signal
Summary of the method: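 HepG2 cells transiently transfected with multiplexed reporter units; DR5 cis-element drives reporter through endogenous transcription factors. After 24 h dosing, reporter mRNA quantified by RT-PCR, fluorescent labeling, HpaI digestion and capillary electrophoresis; bidirectional fitting versus DMSO.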

[18] = target: Transcription factor E2F1 (Homo sapiens) (UniProt Q01094); assay: ATG_E2F_CIS: Attagene CIS-FACTORIAL HepG2 Assay for human E2F Transcription Factor 1 (AID 2282935); conditions: HepG2 Attagene cis-reporter, E2F reporter RNA transcripts; actives raise or lower the signal
Summary of the method: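 Endogenous E2F1 activity read through cis-promoter reporter units transfected into HepG2. After 24 h compound treatment, reporter mRNA measured by RT-PCR, HpaI digestion and capillary electrophoresis. Bidirectional fit versus DMSO.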

[19] = APR_HepG2_p53Act_72hr: Apredica 72-hour HepG2 Assay for p53 Activation (AID 2282923); conditions: high-content imaging, actives raise or lower the signal;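 note: average cellular p53 protein immunofluorescence intensity in HepG2 cells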
Summary of the method: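 10-pt conc. 0.39–200 uM, duplicate, 0.5% DMSO; 72 hr exposure; 3.7% formaldehyde fix, 0.5% Triton perm; sheep anti-p53/Cy5 + Hoechst; ArrayScan 20x, 6 images/well; gain/loss fit vs DMSO.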

[20] = ATG_E_Box_CIS: Attagene CIS-FACTORIAL HepG2 Assay for human Enhancer Box (E-box) (AID 2282936); conditions: HepG2 E-box cis-reporter transcription, actives raise or lower the signal
Summary of the method: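 HepG2 cells transiently transfected with multiplexed cis-element reporter units, dosed 24 h; reporter mRNA quantified by RT-PCR, 6-FAM labelling, HpaI digestion and capillary electrophoresis. E-box (USF1) signal fitted bidirectionally vs DMSO.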

Measured: AC50

Chain of Retinoic acid receptor alpha (Homo sapiens) (P10276 whole entry, looked up): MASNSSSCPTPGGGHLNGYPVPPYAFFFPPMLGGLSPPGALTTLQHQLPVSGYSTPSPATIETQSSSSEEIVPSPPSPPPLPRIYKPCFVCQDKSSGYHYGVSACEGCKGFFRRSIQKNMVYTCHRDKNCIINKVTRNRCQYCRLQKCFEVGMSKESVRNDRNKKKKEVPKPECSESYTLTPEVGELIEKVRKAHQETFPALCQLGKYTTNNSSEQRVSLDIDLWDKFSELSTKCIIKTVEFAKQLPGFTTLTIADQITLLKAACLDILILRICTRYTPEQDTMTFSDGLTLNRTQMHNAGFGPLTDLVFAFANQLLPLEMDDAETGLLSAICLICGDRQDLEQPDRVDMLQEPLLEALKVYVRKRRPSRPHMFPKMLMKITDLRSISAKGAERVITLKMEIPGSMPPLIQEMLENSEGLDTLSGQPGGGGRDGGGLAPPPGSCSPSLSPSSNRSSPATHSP
Chain of Aryl hydrocarbon receptor (Homo sapiens) (P35869 whole entry, looked up): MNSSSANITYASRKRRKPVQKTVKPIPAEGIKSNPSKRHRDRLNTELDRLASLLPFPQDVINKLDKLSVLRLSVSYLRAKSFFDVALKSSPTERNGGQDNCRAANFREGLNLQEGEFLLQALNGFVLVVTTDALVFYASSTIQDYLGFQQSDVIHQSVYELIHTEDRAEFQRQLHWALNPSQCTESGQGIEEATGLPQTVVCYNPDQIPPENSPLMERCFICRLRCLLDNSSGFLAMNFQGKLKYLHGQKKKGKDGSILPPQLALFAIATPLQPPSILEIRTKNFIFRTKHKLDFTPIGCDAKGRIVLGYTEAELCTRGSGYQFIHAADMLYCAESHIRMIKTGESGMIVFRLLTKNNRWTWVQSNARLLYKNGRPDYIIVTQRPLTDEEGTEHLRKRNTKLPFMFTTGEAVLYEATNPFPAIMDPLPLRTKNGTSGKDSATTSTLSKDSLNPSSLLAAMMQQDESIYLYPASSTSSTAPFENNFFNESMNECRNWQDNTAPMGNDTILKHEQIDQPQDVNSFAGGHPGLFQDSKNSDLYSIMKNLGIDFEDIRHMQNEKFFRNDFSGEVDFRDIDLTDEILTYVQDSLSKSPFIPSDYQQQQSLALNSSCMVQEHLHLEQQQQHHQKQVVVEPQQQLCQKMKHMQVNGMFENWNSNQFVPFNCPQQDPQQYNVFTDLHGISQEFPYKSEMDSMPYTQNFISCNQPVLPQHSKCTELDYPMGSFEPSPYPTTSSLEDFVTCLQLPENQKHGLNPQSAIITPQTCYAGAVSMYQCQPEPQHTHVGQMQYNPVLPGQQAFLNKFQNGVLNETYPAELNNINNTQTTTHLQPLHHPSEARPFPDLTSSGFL
Chain of CCAAT/enhancer-binding protein beta (Homo sapiens) (P17676 whole entry, looked up): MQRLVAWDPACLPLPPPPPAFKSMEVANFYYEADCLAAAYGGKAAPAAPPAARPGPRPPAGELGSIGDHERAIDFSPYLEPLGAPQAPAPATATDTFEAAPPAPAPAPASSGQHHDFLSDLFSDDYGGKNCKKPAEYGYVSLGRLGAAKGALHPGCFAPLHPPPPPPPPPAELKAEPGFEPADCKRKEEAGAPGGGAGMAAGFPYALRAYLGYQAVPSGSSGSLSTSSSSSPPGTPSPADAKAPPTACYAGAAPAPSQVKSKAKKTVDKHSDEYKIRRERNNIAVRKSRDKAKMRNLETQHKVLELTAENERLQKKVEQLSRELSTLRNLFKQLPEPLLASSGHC
Chain of Transcription factor E2F1 (Homo sapiens) (Q01094 whole entry, looked up): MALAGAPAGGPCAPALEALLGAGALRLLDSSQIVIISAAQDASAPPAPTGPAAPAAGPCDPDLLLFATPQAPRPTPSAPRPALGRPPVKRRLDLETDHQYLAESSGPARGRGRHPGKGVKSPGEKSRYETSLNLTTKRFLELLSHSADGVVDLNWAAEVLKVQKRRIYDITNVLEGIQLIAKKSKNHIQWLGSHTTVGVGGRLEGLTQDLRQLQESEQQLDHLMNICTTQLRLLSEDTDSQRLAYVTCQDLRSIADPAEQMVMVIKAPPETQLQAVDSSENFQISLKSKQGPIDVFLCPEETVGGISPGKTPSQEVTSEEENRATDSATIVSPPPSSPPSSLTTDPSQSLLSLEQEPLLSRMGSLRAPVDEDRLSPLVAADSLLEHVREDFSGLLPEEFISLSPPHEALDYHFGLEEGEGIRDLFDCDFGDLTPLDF

CCCCOCCOCCOCc1cc2c(cc1CCC)OCO2
active: [3] 78.1 µM | [11] 24.3 µM | [12] 89.8 µM | [14] 50 µM | [18] 58.4 µM
not listed: [19] | [20]
inactive: all other assays above

CC(=O)[C@H]1CC[C@H]2[C@@H]3CCC4=CC(=O)CC[C@]4(C)[C@H]3CC[C@]12C
inactive: [1] | [3] | [5] | [6] | [7] | [8] | [9] | [10] | [11] | [12] | [13] | [14] | [15] | [17] | [18]
active: [4] 116 µM | [19] 97.2 µM | [10] 115 µM | [11] 160 µM | [12] 8.67 µM | [13] 100 µM | [14] 33.4 µM and 170 µM | [16] 33.4 µM and 24.3 µM and 33.7 µM | [18] 68.4 µM

COc1nc(C)nc(NC(=O)NS(=O)(=O)c2ccccc2OCCCl)n1
inactive: [1] | [2] | [3] | [5] | [6] | [19] | [7] | [8] | [9] | [10] | [11] | [12] | [13] | [14] | [15] | [16] | [17] | [18] | [20]
active: [12] 9.13 µM

CCCCOC(=O)C(C)Oc1ccc(Oc2ccc(C(F)(F)F)cn2)cc1 (centres undefined)
active: [1] 34.9 µM
not listed: [2] | [7] | [9]
inactive: all other assays above

CN(C)C(=O)Nc1ccc(Cl)c(Cl)c1
inactive: [3] | [4] | [5] | [6] | [19] | [8] | [10] | [11] | [12] | [14] | [15] | [16] | [17] | [18]
active: [1] 15.7 µM | [11] 79.1 µM | [14] 27.7 µM | [16] 22.2 µM

CC(=O)S[C@@H]1CC2=CC(=O)CC[C@]2(C)[C@H]2CC[C@@]3(C)[C@@H](CC[C@@]34CCC(=O)O4)[C@H]12
inactive: [3] | [8] | [10] | [11] | [12] | [13] | [14] | [15] | [16] | [18]
active: [1] 100 µM | [5] 49.3 µM | [6] 48.6 µM | [19] 40.3 µM | [11] 26.1 µM and 3.77 µM and 12.1 µM | [12] 10.6 µM and 12.5 µM and 11.8 µM | [16] 70.9 µM and 152 µM
